Results reported in PubChem BioAssay (NCI).
Compounds without any hit were thinned out: in the full panel of roughly 83,000, 20% have a hit.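 48-hour exposure, single concentration, 96-well plates; percent growth endpoint where 0 means no net growth. Active: below 10.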 Values without a mark were called inactive. Calls of active or inactive are those of the source.

Columns and labels:
Assay in all cases: NCI-60 one-dose screen, 48 h (100 = growth as untreated, 0 = no growth, -100 = all killed)
Conditions in all cases: 10 µM unless noted
DU-145 prostate = tested on: DU-145 prostate
K-562 leukemia = tested on: K-562 leukemia
MALME-3M melanoma = tested on: MALME-3M melanoma
MDA-MB-231 breast = tested on: MDA-MB-231 breast
SF-268 CNS = tested on: SF-268 CNS
SF-295 CNS = tested on: SF-295 CNS
SF-539 CNS = tested on: SF-539 CNS
UACC-257 melanoma = tested on: UACC-257 melanoma
M14 melanoma = tested on: M14 melanoma
RXF 393 renal = tested on: RXF 393 renal

SMILES | growth (DU-145 prostate) | growth (K-562 leukemia) | growth (MALME-3M melanoma) | growth (MDA-MB-231 breast) | growth (SF-268 CNS) | growth (SF-295 CNS) | growth (SF-539 CNS) | growth (UACC-257 melanoma) | growth (M14 melanoma) | growth (RXF 393 renal)
COc1cc(C=C2c3ccccc3C(=O)c3ccccc32)ccc1OCCCCOc1cc2c(cc1OC)C(=O)N1CCCC1C=N2 (configuration not stated) | -92.7% (active) | -15.4% (active) | -28.8% (active) | -23.7% (active) | -59.9% (active) | -42.2% (active) | -70.9% (active) | -73.3% (active) | -66.7% (active) | –
C/C=C(\C)C(=O)O[C@@H]1C(O)[C@H]2OC(COC(=O)CCC(=O)CCCCCC[C@H](CCCCC)O[C@@H]3OC(C)[C@H](OC(C)=O)C(O)[C@H]3O2)[C@H]1OC(=O)/C=C/c1ccccc1 (some centres not stated) | 22.5% | 30.2% | 14.9% | -5.32% (active) | 18.1% | -33.6% (active) | -9.75% (active) | – | -13.1% (active) | –
COC(=O)CC12CC(NC(=O)c3csc([C@@H](C[C@H](C(C)C)N(C)C(=O)[C@@H](NC(=O)[C@H]4CCCCN4C)C(C)C)OC(C)=O)n3)(C1)C2 | 14% | 9.94% (active) | 51% | 6.67% (active) | 26.1% | -7.27% (active) | -12.8% (active) | – | 7% (active) | –
COC(=O)C1CCC(NC(=O)c2csc([C@@H](C[C@H](C(C)C)N(C)C(=O)[C@@H](NC(=O)[C@H]3CCCCN3C)C(C)C)OC(C)=O)n2)CC1 (some centres not stated) | 9.8% (active) | 10% | 57.8% | 12.1% | 22.6% | 2.5% (active) | -10.1% (active) | – | 1.47% (active) | –
COc1cccc(C=NC(Cc2cnc[nH]2)C(=O)O)c1O (configuration not stated) | 121% | 135% | – | 102% | 112% | 70.3% | 93.1% | 46.7% | 89.7% | 3.56% (active)
